Data on 40 molecules can be found in PubChem BioAssay (EPA / NIEHS).

Results filed as inconclusive are left out. The source made the active and inactive calls. How the source made its calls: active means hit-call score of the fitted dose curve at least 0.9, where 1 is the maximum; inconclusive means response in the unintended direction; inactive means score below 0.9.

Read-out in the experiment: ABC Transporter (ABCB11), ABCB11 (gene 8647)
Kind of experiment: CLD_ABCB11_6hr: CellzDirect (CLD) Gene Expression Assay for ABC Transporter (ABCB11) at 6 hours (AID 2283675).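 Further: hits raise ABCB11 mRNA level so AC50 marks induction.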 On the procedure:
CLD_6hr is a cell-based, multiplexed-readout assay that uses hepatocyte, a human liver primary cell, with measurements taken at 6 hours after chemical dosing in a 96-well plate.CLD_ABCB11_6hr is one of 16 assay component(s) measured or calculated from the CLD_6hr assay. It is designed to make measurements of mRNA induction, a form of inducible reporter, as detected with chemiluminescence signals by Quantitative Nuclease Protection Assay (qNPA) technology.Data from the assay component CLD_ABCB11_6hr was analyzed at the endpoint, CLD_ABCB11_6hr, in the positive analysis fitting direction relative to DMSO as the negative control and baseline of activity. Using a type of inducible reporter, gain-of-signal activity can be used to understand changes in the reporter gene as they relate to the gene ABCB11. Furthermore, this assay endpoint can be referred to as a primary readout. To generalize the intended target to other relatable targets, this assay endpoint is annotated to the transporter intended target family, where subfamily is ABC transporter.
Human hepatocyte cultures were treated daily for two consecutive days with fresh dosing solutions containing appropriate concentrations of the 320 ToxCast chemicals (chemical identities were blinded to CellzDirect and other ToxCast collaborators), vehicle control (0.2% DMSO), and positive control inducers as summarized in Table 1. Due to the large number of treatment groups and chemicals examined, the ToxCast chemicals were divided into two groups (spanning two independent cultures of hepatocytes from separate donor preparations (Hu778: ToxCast plates 1 and 2; Hu776: ToxCast plates 3 and 4). Each preparation of human hepatocyte cultures was treated with respective vehicle control, medium only control, set of six positive controls/reference chemicals for the five hepatic receptor pathways, and a subset of eight of the ToxCast chemicals (indoxacarb, pyrithiobac-sodium, norflurazon, cyhalofop-butyl, methomyl, thiram, acetochlor, and propiconazole). These replicate data, coupled with internal replicates designed within the blinded ToxCast chemical library, provided additional data to evaluate interindividual differences between hepatocyte preparations and their potential impact on chemical profiles.Cell morphology and integrity were evaluated using phase-contrast microscopy as an indicator of hepatocyte cell health (Tyson & Green, 1987). Cultures for each treatment group (i.e., media, vehicle [0.2% DMSO], positive control inducers [multiple concentrations], and the ToxCast chemicals [multiple concentrations]) were observed and cell morphology was assessed relative to vehicle control cultures at each harvest time point (0, 6, 24, or 48 h). […] Images were evaluated at the conclusion of the study to assess changes in cell integrity and account for the effects of chemical exposure on uncharacteristic changes in concentration-dependent gene expression profiles. The results from these determinations of apparent cytotoxicity were annotated (yes/no) alongside the corresponding qNPA data for reference.At the conclusion of each treatment period, hepatocyte cultures (96-well) were washed with 1 volume of HBSS, lysed by addition of 25 ul ArrayPlate lysis buffer (HTG, Tucson, AZ), and 70 ul/well of Denaturation Oil, denatured by incubation at 95C for 10 min, and frozen at approximately -70C until analysis by nuclease protection assay (qNPA) (Roberts et al., 2007). For qNPA analysis, cell lysates were thawed at 50C for approximately 30 min, qNPA probes were added, and samples were incubated at 95C for 10 min to begin the detection process by denaturing the target RNA, dissociating the duplexes and secondary structure hybridization. At the conclusion of the hybridization period, S1 nuclease reagent was added to each sample to digest all nonprotected nucleotides at 50C for 60-90 min. […]
Regarding `COP(=O)(OC)OC(Br)C(Cl)(Cl)Br` (stereo not given), the call was inactive.

In the case of `CCOC(=O)CC(SP(=O)(OC)OC)C(=O)OCC` (stereo not given), the molecule was classed as inactive.

As to `O=C(O)c1cc(Oc2ccc(C(F)(F)F)cc2Cl)ccc1[N+](=O)[O-]`, the molecule was classed as inactive.

For the molecule `C=C(C)[C@H]1Cc2c(ccc3c2O[C@@H]2COc4cc(OC)c(OC)cc4[C@@H]2C3=O)O1`, the outcome was inactive.

Consider `CCC(=O)Nc1ccc(Cl)c(Cl)c1`, for which the call was inactive.

The term AC50 denotes the midpoint of the concentration-response curve, whichever way the signal moves. Regarding `CCOP(=S)(Oc1cnc(C(C)(C)C)nc1)OC(C)C` (stereo not given), the AC50 is 27.4 µM (active).

Turning to `COP(=O)(OC)SCn1c(=O)oc2cc(Cl)cnc21`, the molecule was classed as inactive.

For `CN(C)NC(=O)CCC(=O)O`, the result was inactive.

As for `O=c1ccc(=O)[nH][nH]1`, the outcome was inactive.

Turning to `CNC(=O)ON=C(C)SC`, the call was inactive.

With `CC[C@H](C)[C@H]1O[C@]2(C=C[C@@H]1C)C[C@@H]1C[C@@H](C/C=C(\C)[C@@H](O[C@H]3C[C@H](OC)[C@@H](O[C@H]4C[C@H](OC)[C@@H](NC)[C@H](C)O4)[C@H](C)O3)[C@@H](C)/C=C/C=C3\CO[C@@H]4[C@H](O)C(C)=C[C@@H](C(=O)O1)[C@]34O)O2`, the molecule was classed as inactive.

In the case of `Nc1c(Cl)cc([N+](=O)[O-])cc1Cl`, the result was inactive.

Turning to `CC(Oc1cccc(Cl)c1)C(=O)O` (stereo not given), the result was inactive.

On to `CCC(CC)Nc1c([N+](=O)[O-])cc(C)c(C)c1[N+](=O)[O-]`, for which the call was inactive.

Consider `CC(C)N(C(=O)SCC(Cl)=C(Cl)Cl)C(C)C`, for which the call was inactive.

Take `COP(=O)(OC)C(O)C(Cl)(Cl)Cl` (stereo not given): the molecule was classed as inactive.

Consider `C[Si](Cn1cncn1)(c1ccc(F)cc1)c1ccc(F)cc1`, for which the result was inactive.

`CCOP(=S)(OCC)Oc1ccc2c(C)c(Cl)c(=O)oc2c1`: the result was inactive.

Turning to `CC(C1CC1)C(O)(Cn1cncn1)c1ccc(Cl)cc1` (stereo not given), the outcome was inactive.

On to `CC1(C(=O)Nc2ccc(O)c(Cl)c2Cl)CCCCC1`, for which the outcome was inactive.

Turning to `CCNc1nc(Cl)nc(NC(C)(C)C#N)n1`, the call was inactive.

`CCCCSP(=O)(SCCCC)SCCCC`: the result was inactive.

Consider `C#CCC1=C(C)C(OC(=O)C2C(C=C(C)C)C2(C)C)CC1=O` (stereo not given), for which the molecule was called inactive.

`COc1cccc(C(=O)NN(C(=O)c2cc(C)cc(C)c2)C(C)(C)C)c1C`: the result was inactive.

For `CCCOCC(=Nc1ccc(Cl)cc1C(F)(F)F)n1ccnc1`, the outcome was inactive.

As for `CC1=NNC(=O)N(/N=C/c2cccnc2)C1`, the call was inactive.

With `CCc1cccc(CC)c1N(COC)C(=O)CCl`, the outcome was inactive.

`N#CSCSC#N`: the call was inactive.

For `O=[N+]([O-])c1cc(C(F)(F)F)c(Cl)c([N+](=O)[O-])c1Nc1ncc(C(F)(F)F)cc1Cl`, the call was inactive.

On to `CON=C(C(=O)OC)c1ccccc1CON=C(C)c1cccc(C(F)(F)F)c1`, for which the call was inactive.

Take `CC(C)[C@H](C(=O)O[C@H](C#N)c1cccc(Oc2ccccc2)c1)c1ccc(Cl)cc1`: the call was inactive.

Take `CCc1cnc(C2=NC(C)(C(C)C)C(=O)N2)c(C(=O)O)c1` (stereo not given): the call was inactive.

With `CCOC(=O)COc1cc(-c2nn(C)c(OC(F)F)c2Cl)c(F)cc1Cl`, the call was inactive.

Take `CCOP(=S)(OCC)OC(Cl)C(Cl)(Cl)Cl` (stereo not given): the outcome was inactive.

As to `CN1COCN(Cc2cnc(Cl)s2)C1=N[N+](=O)[O-]`, the call was inactive.

As to `CCOP(=S)(OCC)Oc1cc(C)nc(C(C)C)n1`, the result was inactive.

For `CCCSP(=O)(OCC)SCCC`, the molecule was classed as inactive.

`CNc1cnn(-c2cccc(C(F)(F)F)c2)c(=O)c1Cl`: the molecule was called inactive.

As to `S=C1NCCN1`, the call was inactive.

Regarding `CCOP(=O)(SC(C)CC)N1CCSC1=O` (stereo not given), the call was inactive.
